The nature of experiment [1]: qHTS for Inhibitors of the Functional Ribonucleoprotein Complex (vRNP) of Lassa (LASV) Arenavirus: LASV Primary Screen - GLuc reporter signal (AID 1347082; calls by dose curve; tested in HEK293 reporter line; further: nearly all actives have a fitted effect of over 60% in size). In general terms: Quantitative high-throughput screening tests each substance at several concentrations.
Experiment [2] in a line: qHTS for Inhibitors of the Functional Ribonucleoprotein Complex (vRNP) of Lassa (LASV) Arenavirus: Viability assay - alamar blue signal for LASV Primary Screen (AID 1347083; calls by dose curve; tested in HEK293 reporter line; further: nearly all actives have a fitted effect of over 80% in size).
Experiment [3] can be described thus: qHTS for Inhibitors of the Functional Ribonucleoprotein Complex (vRNP) of Lymphocytic Choriomeningitis Arenaviruses (LCMV): Viability assay - alamar blue signal for LCMV Primary Screen (AID 1347085; calls by dose curve; tested in HEK293 reporter line; further: nearly all actives have a fitted effect of over 80% in size).
Experiment [4] concerns the target Nucleoprotein (Lymphocytic choriomeningitis virus (strain Armstrong)) (UniProt P09992). Nature of the experiment: qHTS for Inhibitors of the Functional Ribonucleoprotein Complex (vRNP) of Lymphocytic Choriomeningitis Arenaviruses (LCMV): LCMV Primary Screen - GLuc reporter signal (AID 1347086). Further: nearly all actives have a fitted effect of over 70% in size.

Results filed as inconclusive are left out. Activity calls are given as the source filed them. Unless noted, the call rests on the fitted dose curve.
Potency means the concentration at half of the fitted maximal effect.

Chain of Nucleoprotein (Lymphocytic choriomeningitis virus (strain Armstrong)) (P09992 whole entry, looked up): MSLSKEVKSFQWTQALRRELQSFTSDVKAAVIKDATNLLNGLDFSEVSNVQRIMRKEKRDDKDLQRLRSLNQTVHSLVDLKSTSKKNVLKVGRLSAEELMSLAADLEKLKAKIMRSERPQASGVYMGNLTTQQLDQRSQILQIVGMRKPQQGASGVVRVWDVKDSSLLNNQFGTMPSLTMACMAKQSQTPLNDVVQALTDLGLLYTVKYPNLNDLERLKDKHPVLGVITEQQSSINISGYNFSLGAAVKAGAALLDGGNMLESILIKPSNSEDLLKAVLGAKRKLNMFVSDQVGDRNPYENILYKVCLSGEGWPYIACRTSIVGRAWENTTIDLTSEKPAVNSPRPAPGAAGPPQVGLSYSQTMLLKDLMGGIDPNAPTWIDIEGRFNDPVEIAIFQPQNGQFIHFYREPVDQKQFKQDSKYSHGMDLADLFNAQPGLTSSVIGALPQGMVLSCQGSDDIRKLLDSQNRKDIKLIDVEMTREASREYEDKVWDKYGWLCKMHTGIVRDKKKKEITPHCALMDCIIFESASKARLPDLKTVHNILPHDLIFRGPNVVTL

For the compound `C=CC(C)(C)c1c2occc2c(O)c2ccc(=O)oc12`, the Potency entry in experiment [1] and in experiment [2] was “inactive” throughout.

Turning to `O=C(/C=C/c1ccc(O)c(O)c1)c1ccc(O[C@@H]2O[C@H](CO)[C@@H](O)[C@H](O)[C@H]2O)c(O)c1O`, the Potency result in experiment [1] and in experiment [2] was “inactive” each time.

Consider `CCC(=C(c1ccc(O)cc1)c1ccc(OCCNC)cc1)c1ccccc1`, for which the Potency is 3.43 µM (active) in experiment [1], 3.43 µM (active) in experiment [2] and 13.7 µM (active) in experiment [3].

Regarding `O=C1NC(=O)C(=Cc2ccc3c(c2)OC(F)(F)O3)S1`, the Potency result in experiment [1] and in experiment [2] was “inactive” in each case.

`O=C1NC(=O)C(=Cc2ccc3nccc(-c4ccncc4)c3c2)S1`: the Potency was 0.432 µM (active) in experiment [1], 0.109 µM (active) in experiment [2] and 0.273 µM (active) in experiment [3].

Regarding `CN[C@@H]1CN(c2ccc3c(=O)c(C(=O)O)cn(-c4nccs4)c3n2)C[C@@H]1OC`, the Potency result in experiment [1] is “inactive”. The Potency was 10.6 µM (active) in experiment [2] and 15 µM (active) in experiment [3].

As for `Oc1ccc(C2CCN(c3ccnc4ccccc34)CC2)cc1O`, the Potency is 15.3 µM (active) in experiment [1] and 6.85 µM (active) in experiment [2].

With `Cc1cc(Nc2ncc3c(n2)N(C)C(=O)N(c2cc(NC(=O)c4cccc(C(F)(F)F)c4)ccc2C)C3)n(C)n1`, the Potency is 3.85 µM (active) in experiment [1], 0.611 µM (active) in experiment [2] and 1.53 µM (active) in experiment [3].

In the case of `COc1cc2nc(-c3cc(F)ccc3O)nc(N[C@@H]3CNC[C@@H]3C(C)(C)O)c2cc1OC`, the Potency was 1.37 µM (active) in experiment [1], 1.09 µM (active) in experiment [2] and 8.63 µM (active) in experiment [3].

Take `Nc1ccn([C@@H]2O[C@H](CO)[C@@H](OP(=O)(O)O)[C@H]2O)c(=O)n1`: the Potency result in experiment [1], in experiment [2], in experiment [3] and in experiment [4] was “inactive” each time.

As to `CCS(=O)(=O)c1cccc(-c2cc(C(=O)NC3CCN(C)CC3)c(C)c3[nH]c4ncc(C)cc4c23)c1`, the Potency in experiment [1] was 12.2 µM (active); in experiment [2], 6.85 µM (active); in experiment [3], 6.11 µM (active).

For the compound `CC[C@H]1OC(=O)[C@H](C)C(=O)[C@H](C)[C@@H](O[C@H]2O[C@H](C)C[C@H](N(C)C)[C@@H]2O)[C@](C)(OC)C[C@@H](C)C(=O)[C@H](C)[C@H]2N(CCCCn3cnc(-c4cccnc4)c3)C(=O)O[C@]12C`, the Potency result in experiment [1], in experiment [2] and in experiment [3] was “inactive” throughout.

Regarding `COC(=O)/C=C/c1ccccc1`, the Potency entry in experiment [1], in experiment [2], in experiment [3] and in experiment [4] was “inactive” in each case.

Consider `CC(=O)[C@]1(O)Cc2c(O)c3c(c(O)c2[C@@H](O[C@H]2C[C@H](N)[C@@H](O)[C@H](C)O2)C1)C(=O)c1ccccc1C3=O`, for which the Potency was 10.9 µM (active) in experiment [1], 0.769 µM (active) in experiment [2] and 0.611 µM (active) in experiment [3].

On to `COc1cccc(-c2ccc(NC(=O)C3=C(C(=O)O)CCC3)c(F)c2)c1`, for which the Potency result in experiment [1], in experiment [2] and in experiment [3] was “inactive” throughout.

`C/C(=C\C(=O)O)CC(=O)O`: the Potency entry in experiment [1], in experiment [2], in experiment [3] and in experiment [4] was “inactive” each time.

Turning to `O=C(O)CCCCCCCCCC(=O)O`, the Potency entry in experiment [1], in experiment [2], in experiment [3] and in experiment [4] was “inactive” throughout.

For the compound `C[N+](C)(C)CCOP(=O)([O-])OC[C@H](O)CO`, the Potency result in experiment [1], in experiment [2], in experiment [3] and in experiment [4] was “inactive” throughout.

Take `CCCC/C=C/CCCCO`: the Potency entry in experiment [1], in experiment [2], in experiment [3] and in experiment [4] was “inactive” throughout.

In the case of `OC1O[C@H](c2ccc3c(c2)OCO3)[C@H]2CO[C@H](c3ccc4c(c3)OCO4)[C@@H]12` (stereo not given in full), the Potency result in experiment [1], in experiment [2], in experiment [3] and in experiment [4] was “inactive” each time.

For `Cc1cccc2c3c(ccc12)C1=C(C(=O)C3=O)[C@@H](C)CO1`, the Potency entry in experiment [1], in experiment [2], in experiment [3] and in experiment [4] was “inactive” throughout.

As to `CN1CC(=O)N2C(Cc3c([nH]c4ccccc34)[C@H]2c2ccc3c(c2)OCO3)C1=O` (stereo not given in full), the Potency result in experiment [1], in experiment [2], in experiment [3] and in experiment [4] was “inactive” in each case.

Consider `CC1=CCC(C(C)C)C=C1` (stereo not given), for which the Potency entry in experiment [1], in experiment [2], in experiment [3] and in experiment [4] was “inactive” throughout.

Turning to `CNC(=O)c1ccccc1Sc1ccc2c(C=Cc3ccccn3)n[nH]c2c1`, the Potency entry in experiment [1], in experiment [3] and in experiment [4] was “inactive” in each case. Further, the Potency in experiment [2] was 17.2 µM (active).

Take `O=C1c2ccccc2-n2c1nc1ccccc1c2=O`: the Potency result in experiment [1], in experiment [2] and in experiment [3] was “inactive” throughout. Moreover, the Potency in experiment [4] is 0.447 µM (active).

Take `COC(=O)C1=CO[C@@H](C)[C@@H]2CN3CCc4c([nH]c5ccccc45)[C@@H]3C[C@H]12`: the Potency entry in experiment [1], in experiment [2], in experiment [3] and in experiment [4] was “inactive” throughout.

As to `O=C(C=CC=Cc1ccc2c(c1)OCO2)N1CCCCC1`, the Potency entry in experiment [1], in experiment [2], in experiment [3] and in experiment [4] was “inactive” each time.

As to `Cc1cc2c(c(C)c1CCO)C(=O)[C@H](C)C2`, the Potency result in experiment [1], in experiment [2], in experiment [3] and in experiment [4] was “inactive” throughout.

Regarding `CCCCCCCCCCOC(C)=O`, the Potency entry in experiment [1], in experiment [2], in experiment [3] and in experiment [4] was “inactive” each time.

Take `CC1=CC(=O)/C(=C(/C)O)C(=O)O1`: the Potency result in experiment [1], in experiment [2], in experiment [3] and in experiment [4] was “inactive” each time.

For `O=C(CNC(=O)c1ccccc1)c1ccccc1`, the Potency entry in experiment [1], in experiment [2], in experiment [3] and in experiment [4] was “inactive” throughout.

In the case of `CCCCN(CCCC)CC(O)c1cc(Cl)cc2c1-c1ccc(Cl)cc1C2=Cc1ccc(Cl)cc1` (stereo not given), the Potency result in experiment [1], in experiment [2], in experiment [3] and in experiment [4] was “inactive” in each case.

Turning to `O=c1cc(-c2ccc(O)cc2)oc2c([C@@H]3O[C@H](CO)[C@@H](O)[C@H](O)[C@H]3O)c(O)c([C@@H]3O[C@H](CO)[C@@H](O)[C@H](O)[C@H]3O)c(O)c12`, the Potency result in experiment [1], in experiment [2], in experiment [3] and in experiment [4] was “inactive” throughout.

Source of the values: PubChem BioAssay (NCATS).
